# Compounds without any hit were thinned out: in the full panel of roughly 83,000, 20% have a hit.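 Each cell line was grown in a 96-well plate and treated with one concentration of compound for 48 hours. Values below 10 were considered active.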 Active and inactive are the calls of the source.
# Test system: NCI-H522 lung
# Assay: NCI-60 one-dose screen, 48 h (100 = growth as untreated, 0 = no growth, -100 = all killed)
# Conditions: 10 µM
row,Compound,growth
1,CCCCCCCCCCC1CO1 (configuration not stated),102% (inactive)
2,CC(=Nc1ccccc1)C1=C(O)C(Cc2cccc(F)c2)NC1=O (configuration not stated),-34.5% (active)
3,CC(=O)OCC(=O)[C@@]1(O)CC[C@H]2[C@@H]3CC[C@@H]4C[C@H](O)CC[C@]4(C)[C@H]3C(=O)C[C@@]21C,90.4% (inactive)
4,O=c1[nH]nc(SC2CCCCC2)c(=O)[nH]1,80.5% (inactive)
5,CC1CCC(C(=O)O)N1 (configuration not stated),91.3% (inactive)
6,O=P(O)(O)OCC(O)CO (configuration not stated),109% (inactive)
7,COc1cccc(/C=N/NC(=S)NC2CC3CCC2C3)c1O (configuration not stated),64.7% (inactive)
8,CCn1c(=O)n(C)c2c(=O)n(C)c(=O)n(C)c21,96.1% (inactive)
9,CC(=O)c1ccc(N=C(C#N)C2=C(O)c3ccccc3C2=O)cc1,78.6% (inactive)
10,O=[N+]([O-])c1cccc(N=Nc2ccc(O)cc2O)c1,-11.1% (active)
11,COc1ccc(-c2cc3c(nn2)-c2ccccc2C3=O)cc1,26.4% (inactive)
12,COc1cc2nn(-c3ccccc3N)nc2cc1OC,100% (inactive)
13,CC1CC(O)C2C3(C)CCCC2(COC3=O)C12CCC1(CCOC1=O)O2 (configuration not stated),107% (inactive)
14,NC(=S)N/N=C/c1ccc(N)cc1,92.3% (inactive)
15,O=C(O)COCC(=O)O,94.3% (inactive)
16,Cc1cc(N)c(S(=O)(=O)O)c(N)c1,87.9% (inactive)
17,S=C1CCCCCN1,105% (inactive)

row,Compound,growth
1,O=c1[nH][nH]c(=O)c2cc([N+](=O)[O-])ccc12,90.6% (inactive)
2,CC(=O)OCCO,111% (inactive)
3,C/C(=N/NC(N)=O)c1ccco1,90.5% (inactive)
4,CC1CCCCN1C(=S)Nc1ccc(S(=O)(=O)N2CCCCC2)cc1 (configuration not stated),73% (inactive)
5,COC(=O)c1ccc(C(C)C)cc1,79.3% (inactive)
6,OCC(O)C(O)C(O)C(O)/C=N/O (configuration not stated),94.9% (inactive)
7,O=[N+]([O-])c1ccc(N=Nc2ccc(O)c3ccccc23)cc1,-14.2% (active)
8,Cc1ccc(S(=O)(=O)O)c(C)c1,90.2% (inactive)
9,COCCOC(=O)c1ccc(C(C)C)cc1,79.7% (inactive)
10,CCNc1nc2c(cnn2C)c(=O)[nH]1,98.4% (inactive)
11,NCCCN,105% (inactive)
12,COc1cc2c3cc1Oc1c(OC)c(OC)cc4c1C(Cc1ccc(O)c(c1)Oc1ccc(cc1)CC3N(C)CC2)N(C)CC4 (configuration not stated),-34.4% (active)
13,CCOC(=O)c1ccc(NC(=S)P(=O)(c2ccccc2)c2ccccc2)cc1,113% (inactive)
14,CCCCOC(=O)c1ccc(C(C)C)cc1,83.1% (inactive)
15,CC(=O)/C(Cc1ccccc1)=N/O,74.3% (inactive)
16,COc1cc(C2c3cc4c(cc3C3OC(=O)C2C3CO)OCO4)cc(OC)c1OC (configuration not stated),-30.5% (active)
17,CCCC(C)OCC(=O)O (configuration not stated),101% (inactive)

# Test system: A549/ATCC NSCLC
# Assay: as above
# Conditions: 10 µM
row,Compound,growth
1,CCCCCCCCCCC1CO1 (configuration not stated),99.5% (inactive)
2,CC(=Nc1ccccc1)C1=C(O)C(Cc2cccc(F)c2)NC1=O (configuration not stated),14.3% (inactive)
3,O=[N+]([O-])c1ccc(S(=O)(=O)NN=C2CCCCC2)cc1,93.9% (inactive)
4,CC(=O)OCC(=O)[C@@]1(O)CC[C@H]2[C@@H]3CC[C@@H]4C[C@H](O)CC[C@]4(C)[C@H]3C(=O)C[C@@]21C,101% (inactive)
5,O=c1[nH]nc(SC2CCCCC2)c(=O)[nH]1,91.4% (inactive)
6,CC1CCC(C(=O)O)N1 (configuration not stated),99.4% (inactive)
7,O=P(O)(O)OCC(O)CO (configuration not stated),97.3% (inactive)
8,COc1cccc(/C=N/NC(=S)NC2CC3CCC2C3)c1O (configuration not stated),43.9% (inactive)
9,CCn1c(=O)n(C)c2c(=O)n(C)c(=O)n(C)c21,101% (inactive)
10,O=[N+]([O-])c1cccc(N=Nc2ccc(O)cc2O)c1,93.6% (inactive)
11,COc1ccc(-c2cc3c(nn2)-c2ccccc2C3=O)cc1,2.29% (active)
12,COc1cc2nn(-c3ccccc3N)nc2cc1OC,95.1% (inactive)
13,NC(=S)N/N=C/c1ccc(N)cc1,76% (inactive)
14,O=C(O)COCC(=O)O,91.6% (inactive)
15,Cc1cc(N)c(S(=O)(=O)O)c(N)c1,109% (inactive)
16,S=C1CCCCCN1,101% (inactive)
17,O=c1[nH][nH]c(=O)c2cc([N+](=O)[O-])ccc12,108% (inactive)

row,Compound,growth
1,CC(=O)OCCO,99.2% (inactive)
2,C/C(=N/NC(N)=O)c1ccco1,83.7% (inactive)
3,CC1CCCCN1C(=S)Nc1ccc(S(=O)(=O)N2CCCCC2)cc1 (configuration not stated),101% (inactive)
4,COC(=O)c1ccc(C(C)C)cc1,90.5% (inactive)
5,OCC(O)C(O)C(O)C(O)/C=N/O (configuration not stated),60.9% (inactive)
6,O=[N+]([O-])c1ccc(N=Nc2ccc(O)c3ccccc23)cc1,71.1% (inactive)
7,CCNc1nc2c(cnn2C)c(=O)[nH]1,109% (inactive)
8,NCCCN,105% (inactive)
9,COc1cc2c3cc1Oc1c(OC)c(OC)cc4c1C(Cc1ccc(O)c(c1)Oc1ccc(cc1)CC3N(C)CC2)N(C)CC4 (configuration not stated),-33% (active)
10,O=[N+]([O-])c1ccccc1N=Nc1ccc(O)cc1O,106% (inactive)
11,CCOC(=O)c1ccc(NC(=S)P(=O)(c2ccccc2)c2ccccc2)cc1,103% (inactive)
12,CCCCOC(=O)c1ccc(C(C)C)cc1,77% (inactive)
13,CC1C(=O)c2ccccc2CC1C(=O)O (configuration not stated),93.8% (inactive)
14,CC(=O)/C(Cc1ccccc1)=N/O,95.4% (inactive)
15,COc1cc(C2c3cc4c(cc3C3OC(=O)C2C3CO)OCO4)cc(OC)c1OC (configuration not stated),14.9% (inactive)
16,CCCC(C)OCC(=O)O (configuration not stated),93.9% (inactive)

# — PubChem BioAssay (NCI)
